Source: PubChem BioAssay (several laboratories)
Most compounds without a hit are left out; they make up all but 4.1% or so of the library.
GDH-TPI counter: GDH-TPI coupled enzyme inhibition counter-screen | AID 588335 | GDH-TPI coupled enzyme counterscreen, NADH absorbance | inhibition, % at 4.8 µM | hit rate 1.2% among 360,000; in the data active = inhibition above about 30%
RecA splice inh: inhibitors of M. tuberculosis RecA intein splicing; P9WHJ3; cell-free RecA intein splicing, fluorescence; inhibition, % (test concentration not listed); hit rate 0.75% among 290,000; AID 2221; in the data active = inhibition above about 30%
FBA Mtb inh: inhibitors of M. tuberculosis fructose-bisphosphate aldolase; P9WQA3; purified M. tuberculosis FBA, fluorescence read-out; inhibition, % at 1 µM; hit rate 2.3% among 360,000; AID 588726; in the data active = inhibition above about 27%
Vc quorum ag: inducers of Vibrio cholerae quorum light production without autoinducers | V. cholerae BH1578 lux reporter, luminescence, 6 h | activation, % at 18.7 µM | hit rate 0.16% among 350,000; in the data active = activation mostly above about 9.7%, no sharp cut-off
Mtb UGM inh: Mtb UDP-galactopyranose mutase inhibition; P9WIQ1; purified UGM, fluorescence polarization probe displacement; inhibition, % at 10 µM; hit rate 0.06% among 320,000; in the data active = inhibition above about 10%, passing the limit was not always enough
Target sequence (P9WIQ1 whole entry, looked up): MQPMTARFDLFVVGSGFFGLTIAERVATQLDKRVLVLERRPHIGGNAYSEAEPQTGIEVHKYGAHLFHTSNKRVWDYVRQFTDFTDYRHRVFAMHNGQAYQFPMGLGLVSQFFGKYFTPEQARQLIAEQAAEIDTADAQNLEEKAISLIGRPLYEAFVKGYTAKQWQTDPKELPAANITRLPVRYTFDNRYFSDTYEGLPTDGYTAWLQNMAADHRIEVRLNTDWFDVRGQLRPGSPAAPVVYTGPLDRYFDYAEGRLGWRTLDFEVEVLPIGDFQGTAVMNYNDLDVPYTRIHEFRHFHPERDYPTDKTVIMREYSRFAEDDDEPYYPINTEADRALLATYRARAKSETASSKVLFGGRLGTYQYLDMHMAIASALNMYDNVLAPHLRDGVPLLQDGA
Rv3671c inh: inhibits the M. tuberculosis serine protease Rv3671c; hit rate 0.048% among 320,000; AID 2606; P9WHR9; inhibition, % at 5.96 µM; in the data active = inhibition above about 38%;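 also: extracellular domain of Rv3671c used as enzyme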
A number is an active result; n = inactive; x = no result shown; + = active, no number.

SMILES	GDH-TPI counter	RecA splice inh	FBA Mtb inh	Vc quorum ag	Mtb UGM inh	Rv3671c inh
COc1ccc(-n2nc3c(c2NC(=O)c2ccc(Br)o2)CS(=O)(=O)C3)cc1	n	n	n	n	n	n
CCOC(=O)Cc1csc(NC(=O)c2cnc3sc(C)cn3c2=O)n1	53.9	n	n	n	n	n
CCCN(C(=O)c1cc(S(=O)(=O)N2CCCCCC2)ccc1OC)C1CCS(=O)(=O)C1 (configuration not stated)	n	n	n	n	n	n
C[C@H](NC(=O)c1ncn2c1C(=O)N[C@@H](C)C2)c1ccccc1	n	x	n	n	x	x
COC(=O)C1=CN(c2ccc(F)cc2)C=C(C(=O)OC)C1c1cccc(Br)c1	n	n	n	n	n	x
O=C(N/N=C\c1ccc(Cl)s1)c1ccc(Cn2cccn2)o1	37	n	n	n	n	n
CCC(=O)c1ccc(OCC(=O)OC(C)C(=O)Nc2c(C)n(C)n(-c3ccccc3)c2=O)cc1 (configuration not stated)	n	x	n	n	x	x
N/C(=N\OC(=O)/C=C/c1ccccc1)c1ccccn1	n	n	n	n	n	n
CCc1cc(=O)[nH]c(SCCC(F)=C(F)F)n1	n	n	n	n	n	n
O=[N+]([O-])c1ccc(C=NNc2ccc(S(=O)(=O)O)cc2)cc1	31	x	n	n	x	x
O=C(Nc1ccc2nc(-c3ccccc3)oc2c1)c1ccco1	54	n	n	n	n	n
O=C(NCCO)N1c2ccccc2Sc2ccccc21	n	n	n	n	n	n
Cc1nc2sc(-c3ccccc3)cc2c(=O)n1N	46.8	n	n	n	n	n
Cc1nc2scc(-c3cccs3)c2c(=O)[nH]1	n	n	n	n	n	n
O=C(CN1C(=O)NC2(CCCC2)C1=O)N1CCN(c2ccccc2O)CC1	n	n	n	n	n	n
O=C(O)C1SCCN1S(=O)(=O)c1ccc(N=NN2CCOCC2)cc1 (configuration not stated)	n	n	165.3	n	n	n
COC(=O)Cn1cc(C=C2C(=O)N(C)C(=O)N(C)C2=O)c2ccccc21	x	n	x	x	13.7	n
CCN(CC)S(=O)(=O)c1ccc(OC)c(NC(=O)/C=C/c2ccco2)c1	35.0	n	n	n	n	n
COc1ccc(OC)c(/C=N/NC(=O)Cn2ccnc2C)c1	n	n	165	n	n	n
O=C(N/N=C\c1ccc(Sc2ccccn2)o1)c1cccc(F)c1	31	n	n	n	n	n
NNC(=O)/C(=C/c1cccs1)NC(=O)c1ccccc1Cl	43	n	n	n	n	n
Cc1ccc(N2C(N)=NC(N)=NC2(C)C)c(C)c1	n	n	n	n	n	n
CC1=N/C(=C\c2ccc([N+](=O)[O-])cc2)C(=O)N1c1ccc(Br)c(C)c1	38.9	n	n	n	n	n
COC(=O)C1=CNC=C(C(=O)OC)C1c1cccc(OC)c1	n	n	195.4	n	n	n
N#Cc1nc(-c2cccs2)oc1NCC1CCCO1 (configuration not stated)	n	n	+	n	n	n
SMILES	GDH-TPI counter	RecA splice inh	FBA Mtb inh	Vc quorum ag	Mtb UGM inh	Rv3671c inh
Cc1cc(OCC(=O)NC(Cc2ccc(Cl)cc2)C(=O)O)c2c(C)cc(=O)oc2c1 (configuration not stated)	n	n	74.1	n	n	n
CC(=O)NN1C(=O)/C(=C2/Sc3ccccc3N2C)SC1=S	n	n	n	n	n	n
Cc1ccc(N=Nc2c(N)nn3c(C)cc(C)nc23)cc1	40	n	n	n	n	n
Cc1ccc(-c2cc3nc(C)cc(C)n3n2)cc1	n	n	n	n	n	n
COCCNC(=O)/C(C#N)=C/c1c(N2CCN(C)CC2)nc2ccccn2c1=O	n	n	192	n	n	n
CC(=O)N(Nc1ccccc1)c1ccccc1	n	n	n	n	n	n
COc1ccc(N2C(=O)c3ccccc3NC23CCC(C)CC3)cc1 (configuration not stated)	n	x	n	n	n	n
CCOC(=O)c1cc2c(=O)n3cccc(C)c3nc2n(CC(C)C)c1=NC(=O)c1ccco1	n	n	+	n	n	n
Oc1ccc(/C=N\Nc2cc(N3CCOCC3)nc(N3CCOCC3)n2)c(O)c1	65.4	n	n	n	n	n
CCOc1cc(/C=N/NC(=O)N/N=C/c2ccc(O)c(OCC)c2)ccc1O	x	n	x	x	n	n
Cc1cc(OCC(=O)N2CCC(C(=O)O)(c3ccccc3)CC2)c2c(C)cc(=O)oc2c1	n	x	n	n	n	n
O=C(Nc1ccc(F)cc1)C(=O)c1c(O)[nH]c2ccc([N+](=O)[O-])cc12	37.7	n	n	n	n	n
CSc1nncc(-c2ccc(F)c(F)c2)n1	n	n	n	n	n	n
O=C(NCCCN1CCOCC1)C(=O)NCCc1ccccc1	n	n	n	x	n	n
Cc1ccsc1/C=N/NC(=O)c1nnn(-c2nonc2N)c1C	31.3	x	n	n	n	n
CCOC(=O)c1c(C)oc2c1c(C=NCCO)c(O)c1ccccc12	n	46	n	n	x	x
Cc1cc(C)c(S(=O)(=O)Nc2cccc(S(=O)(=O)N3CCOCC3)c2)c(C)c1	n	n	n	n	n	n
O=C(CSc1ncnc2c1nnn2Cc1ccc(F)cc1)NCC1CCCO1 (configuration not stated)	n	39	n	n	n	n
CC1CN(S(=O)(=O)c2ccc(C(=O)Nc3nccs3)cc2)CC(C)O1 (configuration not stated)	43	n	n	n	n	n
Cn1c(/C=N/c2nc3ccccc3[nH]2)nc2ccccc21	n	n	n	n	n	n
Cc1cccn2c(=O)c3cc(C(=O)NC4CCCC4)c(=N)n(CC4CCCO4)c3nc12 (configuration not stated)	n	n	+	n	n	n
COc1ccc(N2C(=O)/C(=C/c3ccc([N+](=O)[O-])cc3)N=C2C)cc1	n	n	n	n	n	n
CC1Cc2ccccc2N1C(=O)c1cc2c(=O)n3ccccc3nc2n1C (configuration not stated)	n	n	n	n	n	n
CN1C=C/C(=C\c2cc[n+](C)c3ccccc23)c2ccccc21	n	70.6	n	n	x	x
CCOc1ccc(C(=O)Nc2cccc(-c3cc4ccccc4oc3=O)c2)cc1[N+](=O)[O-]	32.2	n	n	n	n	n
COc1ccc(N2CCN(C(=O)NCc3ccc(C)cc3)CC2)cc1	n	n	n	n	n	n
CC1=CC(c2ccc(Cl)cc2)n2nc(NC(=O)CCC(=O)O)nc2N1 (configuration not stated)	n	n	115.0	n	n	n
Cc1ccc(CNC(=O)Cc2cccs2)cc1	n	n	n	n	n	n
COc1ccccc1C(=O)Nc1ccc(OCC(=O)N2C(C)CCCC2C)cc1 (configuration not stated)	n	x	n	n	n	n
